Counter-ions that a name gives are not always drawn.
Columns and labels:
Assay in all cases: thermal shift delta Tm vs DMSO control; higher = stronger stabilization (binding)
Details in all cases: 12.5 µM; protein concentration 2 µM
LOC_OS02G45750-cb003 = tested on: LOC_OS02G45750-cb003
In short: (§1)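 Compounds dissolved in DMSO were added to purified rice kinase domain constructs, which had been expressed in E. coli, for differential scanning fluorimetry. Each well held 19.5 μl of 2 μM kinase in 100 mM potassium phosphate pH 7.5, 150 mM NaCl, 10% glycerol and 5 × SYPRO Orange. Fluorescence was followed from 25°C to 95°C at a rate of 0.05°C/s. Shifts in Boltzmann-fitted melting temperature are triplicate means relative to DMSO-only protein.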

LOC_OS02G54510-cb004 = tested on: LOC_OS02G54510-cb004
In short: as §1

LOC_OS03G04050-cb001 = tested on: LOC_OS03G04050-cb001
In short: as §1

LOC_OS03G12390-cb001 = tested on: LOC_OS03G12390-cb001
In short: as §1

LOC_OS03G27990-cb004 = tested on: LOC_OS03G27990-cb004
In short: as §1

LOC_OS03G50450-cb001 = tested on: LOC_OS03G50450-cb001
In short: as §1

LOC_OS03G50810-cb003 = tested on: LOC_OS03G50810-cb003
In short: as §1

LOC_OS04G35114-cb001 = tested on: LOC_OS04G35114-cb001
In short: as §1

LOC_OS04G38480-cb003 = tested on: T1, LOC_OS04G38480-cb003
T1 sequence (whole entry): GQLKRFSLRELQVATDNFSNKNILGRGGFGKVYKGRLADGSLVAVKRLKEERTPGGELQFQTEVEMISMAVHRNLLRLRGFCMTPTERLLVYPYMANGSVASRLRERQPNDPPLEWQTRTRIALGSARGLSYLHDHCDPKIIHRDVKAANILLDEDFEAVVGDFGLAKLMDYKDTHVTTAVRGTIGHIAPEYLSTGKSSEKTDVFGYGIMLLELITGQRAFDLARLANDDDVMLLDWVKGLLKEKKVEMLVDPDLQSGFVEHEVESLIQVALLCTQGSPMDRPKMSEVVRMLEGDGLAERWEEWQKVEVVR
In short: as §1

LOC_OS04G41100-cb001 = tested on: T2, LOC_OS04G41100-cb001
T2 sequence (whole entry): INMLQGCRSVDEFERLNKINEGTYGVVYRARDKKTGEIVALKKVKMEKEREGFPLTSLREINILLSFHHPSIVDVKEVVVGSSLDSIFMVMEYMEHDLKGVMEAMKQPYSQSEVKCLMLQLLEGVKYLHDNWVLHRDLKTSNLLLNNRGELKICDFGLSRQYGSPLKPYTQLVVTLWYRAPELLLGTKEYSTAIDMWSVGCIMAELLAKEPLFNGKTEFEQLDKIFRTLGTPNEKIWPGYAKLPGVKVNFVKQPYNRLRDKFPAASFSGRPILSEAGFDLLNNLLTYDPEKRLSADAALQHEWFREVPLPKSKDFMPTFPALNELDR
In short: as §1

LOC_OS04G57630-cb004 = tested on: LOC_OS04G57630-cb004
In short: as §1

LOC_OS05G07850-cb002 = tested on: LOC_OS05G07850-cb002
In short: as §1

LOC_OS05G16824-cb004 = tested on: LOC_OS05G16824-cb004
In short: as §1

LOC_OS05G28520-cb001 = tested on: LOC_OS05G28520-cb001
In short: as §1

LOC_OS05G30820-cb001 = tested on: LOC_OS05G30820-cb001
In short: as §1

LOC_OS05G43570-cb004 = tested on: LOC_OS05G43570-cb004
In short: as §1

LOC_OS06G16330-cb003 = tested on: LOC_OS06G16330-cb003
Chain of LOC_OS06G16330-cb003 (as listed by the source): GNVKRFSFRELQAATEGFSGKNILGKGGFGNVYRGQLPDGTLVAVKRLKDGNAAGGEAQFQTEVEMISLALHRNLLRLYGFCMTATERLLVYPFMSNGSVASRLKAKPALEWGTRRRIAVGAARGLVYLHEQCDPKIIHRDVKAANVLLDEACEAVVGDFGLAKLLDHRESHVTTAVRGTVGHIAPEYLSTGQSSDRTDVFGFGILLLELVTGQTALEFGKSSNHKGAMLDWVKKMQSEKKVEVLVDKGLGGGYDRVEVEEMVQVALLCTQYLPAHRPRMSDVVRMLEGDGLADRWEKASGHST
In short: as §1

LOC_OS06G22820-cb001 = tested on: T3, LOC_OS06G22820-cb001
T3 sequence (whole entry): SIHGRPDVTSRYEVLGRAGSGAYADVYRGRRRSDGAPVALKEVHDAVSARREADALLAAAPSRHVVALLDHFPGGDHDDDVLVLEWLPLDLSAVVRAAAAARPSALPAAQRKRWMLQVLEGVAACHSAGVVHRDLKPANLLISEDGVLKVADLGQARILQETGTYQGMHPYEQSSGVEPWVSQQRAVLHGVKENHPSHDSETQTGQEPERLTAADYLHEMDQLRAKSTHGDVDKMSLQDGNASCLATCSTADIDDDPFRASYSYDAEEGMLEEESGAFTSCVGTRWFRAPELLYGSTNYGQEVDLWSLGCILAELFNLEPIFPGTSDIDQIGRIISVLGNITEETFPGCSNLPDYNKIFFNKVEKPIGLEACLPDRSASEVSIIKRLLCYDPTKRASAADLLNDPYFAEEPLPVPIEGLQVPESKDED
In short: as §1

LOC_OS07G06570-cb004 = tested on: LOC_OS07G06570-cb004
In short: as §1

LOC_OS07G07230-cb001 = tested on: LOC_OS07G07230-cb001
In short: as §1

Compound	thermal shift delta Tm (LOC_OS02G45750-cb003) [°C]	thermal shift delta Tm (LOC_OS02G54510-cb004) [°C]	thermal shift delta Tm (LOC_OS03G04050-cb001) [°C]	thermal shift delta Tm (LOC_OS03G12390-cb001) [°C]	thermal shift delta Tm (LOC_OS03G27990-cb004) [°C]	thermal shift delta Tm (LOC_OS03G50450-cb001) [°C]	thermal shift delta Tm (LOC_OS03G50810-cb003) [°C]	thermal shift delta Tm (LOC_OS04G35114-cb001) [°C]	thermal shift delta Tm (LOC_OS04G38480-cb003) [°C]	thermal shift delta Tm (LOC_OS04G41100-cb001) [°C]	thermal shift delta Tm (LOC_OS04G57630-cb004) [°C]	thermal shift delta Tm (LOC_OS05G07850-cb002) [°C]	thermal shift delta Tm (LOC_OS05G16824-cb004) [°C]	thermal shift delta Tm (LOC_OS05G28520-cb001) [°C]	thermal shift delta Tm (LOC_OS05G30820-cb001) [°C]	thermal shift delta Tm (LOC_OS05G43570-cb004) [°C]	thermal shift delta Tm (LOC_OS06G16330-cb003) [°C]	thermal shift delta Tm (LOC_OS06G22820-cb001) [°C]	thermal shift delta Tm (LOC_OS07G06570-cb004) [°C]	thermal shift delta Tm (LOC_OS07G07230-cb001) [°C]
C[C@@H]1COCCN1c1cc(C2([S@](C)(=N)=O)CC2)nc(-c2cc[nH]c3nccc2-3)n1	0.39	0.1	0.32	-0.31	0.13	0.46	0.2	2.45	0.68	0.52	-0.11	3.99	-2.04	0.65	0.15	0.19	0.37	-0.1	0.71	-0.05
CN1CCN(C2CCN(C(=O)Nc3cc(Oc4ccc(NC(=O)C5(C(=O)Nc6ccc(F)cc6)CC5)c(F)c4)ccn3)CC2)CC1 [Golvatinib (E7050)]	0.4	-0.38	0.26	0.04	0.36	0.52	0.33	0.27	1.71	1.78	0.73	5.87	-0.83	6.78	0.39	0.58	2.41	0.51	1.02	0.08
N=C(N)NC(=N)NCCc1ccccc1 [Phenformin HCl]	0.17	-0.29	0.17	-0.23	0.15	0.26	0.78	-0.12	0.97	-0.08	0.25	-0.02	-6.46	0.39	0.48	0.27	-0.35	0.41	0.53	-0.03
O=C(Nc1cccc(Cl)c1)Nc1ncc(CCNc2ncnc3ccsc23)s1 [SNS-314 Mesylate]	0.93	0.38	1.02	1.77	0.36	0.82	0.75	1.73	2.48	1.12	2.15	7.18	2.52	1.77	0.46	1.08	4.68	1.24	0.91	-0.06
Cc1cc(F)c(Nc2ncnc3cc(OCc4ccccc4)ccc23)cc1O	0.78	0.36	0.9	0.2	0.83	1.28	0.71	1.12	1.35	-0.11	-0.1	1.29	-1.22	1.19	0.76	1.17	-0.11	1.28	2.49	0.37
CC(=O)O/N=C1/C(c2c(O)[nH]c3cc(Br)ccc23)=Nc2ccccc21 [BIO-acetoxime]	9.18	2.31	1.28	-0.22	0.36	-0.71	5.4	5.86	-0.03	0.88	0.24	7.48	4.45	-0.58	1.03	-0.53	2.52	-0.05	0	0.92
Nc1nc(N)c2nc(-c3cccc(O)c3)c(-c3cccc(O)c3)nc2n1	0.83	0.31	0.2	0.79	1.44	0.33	0.34	0.99	1.12	0.63	0.04	5.27	-5.41	0.94	0.79	0.92	0.76	0.53	1.54	0.2
CCOc1cn(-c2ccc(F)cc2C)nc1C(=O)Nc1ccc(Oc2ccnc3cc(OC)c(OC)cc23)c(F)c1	1.39	0.07	0.15	0.26	0.2	0.09	1.07	1.9	2.19	0.88	2.05	11.1	-0.65	0.31	0.28	0.24	3.99	0.19	0.82	0.19
CCc1cnn2c(NCc3ccc[n+]([O-])c3)cc(N3CCCC[C@H]3CCO)nc12	0.58	0.19	0.27	1.31	0.33	0.63	0.67	0.57	0.56	0.68	-0.16	2	-0.11	0.17	0.37	0.19	-0.11	0.41	0.51	0.3
Nc1nccc(Oc2ccc3c(C(=O)Nc4cccc(C(F)(F)F)c4)cccc3c2)n1	-1.33	0.78	0.37	-0.16	0.11	-0.18	0.17	0.62	1.77	0.51	0.43	-1.62	-1.01	0.93	0.73	0.58	0	0.99	1.61	0.15

— the supplement of paper PMC9694430
